In PubChem BioAssay AID488890 (Southern Research Specialized Biocontainment Screening …, 2010):
In all, about 320,000 compounds went through this assay and about 1,300 (0.41%) were called active. About 3% were inconclusive and are not listed. The rule behind the calls is not given here. The list is a sample of the results. Entries with a potency or affinity are not part of this list.

test: growth inhibition of non-replicating M. tuberculosis (AID 488890); details: Mycobacterium tuberculosis non-replicating, at 25 µM, stronger effect = higher value;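 note: plate controls were DMSO cells for no effect and high antibiotic wells for full effect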

| SMILES | inhibition [%] |
| --- | --- |
| COC(=O)COc1ccc(/C=N/NC(=O)c2ccc(N(Cc3ccccc3)S(C)(=O)=O)cc2)cc1 | 64.2 |
| CCn1c(SCc2cccnc2)nnc1-c1c[nH]c2ccccc12 | -5.65 |
| CC(=O)N1CCCc2cc(S(=O)(=O)NCCC3=CCCCC3)ccc21 | 17.1 |
| CCOC(=O)c1ccc(CNCc2ccc(Br)cc2)cc1 | 43.5 |
| CC(=O)NCC(=O)OCC(=O)c1ccc(Br)cc1 | 27.9 |
| COc1ccc(C(=O)OCCN2CCCCC2)cc1 | 4.85 |
| CC(C)Oc1ccc(OCCCN2CCCCCC2)cc1 | 35.7 |
| COc1ccc(C(=O)CN2CCCCC2)cc1 | -2.71 |
| O=C(CCCCN1CCCCC1)c1ccccc1 | -7.7 |
| O=C(CCN1CCCCC1)Nc1ccccc1 | -3.98 |
| CCC(=O)c1ccc(OCC(O)CN2CCCCC2)cc1 (configuration not stated) | 9.06 |
| O=C(CN1CCCCC1)c1ccc(OC(F)F)cc1 | -4.47 |
| CC(C)COc1ccc(C(=O)OCCN2CCCCC2)cc1 | 13.8 |
| COCCC1CCCCN1C(=O)c1cc(COc2ccc(C)nc2)on1 (configuration not stated) | -7.63 |
| Cc1csc(=Nc2c(C)n(C)n(-c3ccccc3)c2=O)n1Cc1ccccc1 | -1.63 |
| NC(=O)c1ccsc1NC(=O)COC(=O)c1ccc(Cl)c(N)c1 | -0.17 |
| COc1ccc(C)cc1NC(=O)CCC(=O)Nc1nnc(C2CCCCC2)s1 | 0.87 |
| CCN(CC1CCCN(CCc2cccc(OC)c2)C1)C(=O)c1ccoc1C (configuration not stated) | -3.45 |
| Cc1cc(NC(=O)CSc2nnc(-c3ccc(S(=O)(=O)N4CCCC4)cc3)n2C)no1 | -6.04 |
| O=C(Nc1cc(S(=O)(=O)N2CCCCCC2)ccc1OCC(F)(F)F)c1cnccn1 | 9.9 |
| Cn1c(=O)[nH]c2nncnc2c1=O | 12.4 |
| CCCCn1c(N)c(N(CCC(C)C)C(=O)COC(=O)c2cccnc2Cl)c(=O)[nH]c1=O | 17.4 |
| CC(=O)Nc1ccc(S(=O)(=O)NCC(=O)NCCc2ccc(S(N)(=O)=O)cc2)cc1 | -0.25 |

| SMILES | inhibition [%] |
| --- | --- |
| O=C(N=C1N=C2C=CC(Br)=CN2Cc2ccccc21)c1ccc([N+](=O)[O-])cc1[N+](=O)[O-] | 61.8 |
| CCOc1ccc(NC(=O)CCN2CCCCC2)cc1 | -37.2 |
| CCOc1ccc(OCCN2CCCCC2)cc1 | 8.17 |
| O=C(CSc1nnc(Cn2nnc3ccccc32)o1)Nc1cccc(Cl)c1 | 3.51 |
| N#CCO/N=C(\c1ccccc1)c1ccncc1 | 0.55 |
| O=c1oc2ccccc2c(Nc2cccc3ccccc23)c1[N+](=O)[O-] | 21.2 |
| O=c1oc2ccccc2c(Nc2ccc(O)cc2)c1[N+](=O)[O-] | 35.3 |
| COc1ccc(S(=O)(=O)N2CCN(C)CC2)cc1C | 0.44 |
| N#Cc1ccsc1NC(=O)C1CC(=O)N(Cc2ccccc2)C1 (configuration not stated) | 50.7 |
| Cc1nn(CC(=O)N2CCc3ccccc3C2)c(C)c1Cl | 10.6 |
| CCOC(=O)c1c(NC(=O)CN2CCOCC2)sc(C(=O)NC)c1C | -15.7 |
| CCOC(=O)c1c(NC(=O)CCN2CCOCC2)sc(C)c1-c1ccccc1 | 55.4 |
| O=C(Nc1ncc2c(n1)-c1ccccc1OC2)c1ccc(Cl)cc1 | 75.5 |
| O=C(Nc1ncc2c(n1)-c1ccccc1OC2)c1ccccc1Cl | 13.6 |
| COc1ccc(C(CNC(=O)c2cccc(S(=O)(=O)NCc3ccccc3)c2)N(C)C)cc1 (configuration not stated) | -0.497 |
| O=C(NCc1ccc2c(c1)OCO2)c1ccc(Br)s1 | 70.4 |
| O=C(NCc1ccc2c(c1)OCO2)c1c(Cl)cccc1Cl | 3.82 |
| CC(C)(C)OC(=O)[C@H](Cc1ccccc1)NC(=O)c1nc[nH]c1C(=O)N1CCNCC1 | 9.16 |
| Cc1ccc(NC(=O)C2(c3ccc([N+](=O)[O-])cc3)CCCC2)cc1 | 56.9 |
| CCOC(=O)C1CCN(c2c(-c3ccccc3)c3cc(Cl)ccc3[nH]c2=O)CC1 | -6.2 |
| CN(Cc1ccccc1)C(=O)c1[nH]cnc1C(=O)N[C@@H](Cc1ccccc1)C(=O)OC(C)(C)C | 57.5 |
| CSc1ccccc1NC(=O)c1cc(CC(C)C)on1 | 77.5 |
| CC(C)Cc1cc(C(=O)Nc2cc(Cl)ccc2Cl)no1 | 75.3 |

| SMILES | inhibition [%] |
| --- | --- |
| CC(C)Cc1cc(C(=O)Nc2ccc3c(c2)OCO3)no1 | 79 |
| COc1ccc(NC(=O)c2cc(CC(C)C)on2)cc1OC | 27.3 |
| COc1ccc(NC(=O)c2ccc(NC(=O)c3cccs3)cc2)cc1 | 17.2 |
| Cc1ccc(S(=O)(=O)N(C)/N=C2/C(=O)N(CC(=O)O)c3ccccc32)cc1 | -9.17 |
| CC/C(=N\NC(=O)Nc1ccccc1)c1c(O)n(Cc2ccccc2)c(=O)[nH]c1=O | 0.07 |
| O=C(/C=C/c1ccc(Br)cc1)Nc1ccc(S(=O)(=O)Nc2ncccn2)cc1 | 21.5 |
| CCOc1ccccc1NC(=O)CCS(=O)(=O)c1cccs1 | 1.98 |
| C/C(=N/NC(=O)c1ccccn1)c1c[nH]c2ccccc12 | 53 |
| C/C(=N/NC(=O)c1ccccn1)c1ccc(O)cc1 | 65.9 |
| C/C(=N\NC(=O)c1cccc(Br)c1)c1ccc(Br)cc1 | 5.12 |
| C/C(=N/NC(=O)c1ccncc1)c1c[nH]c2ccccc12 | 52.8 |
| O=C(NCc1ccccn1)c1ccccc1OCc1ccc(F)cc1 | -9.24 |
| C/C(=N\NC(=O)c1ccccn1)c1ccc(Cl)cc1 | 65.9 |
| C/C(=N\NC(=O)c1cccc(Br)c1)c1cccnc1 | -8.7 |
| CCC(CC)=NNC(=O)c1ccccc1OCc1ccc(F)cc1 | 1.96 |
| CC(=O)NC(c1ccc(C(C)C)cc1)c1c(O)ccc2ccccc12 (configuration not stated) | -3.1 |
| Cc1cc(C)c(S(=O)(=O)N2CCCC(C(=O)N3CCCC3)C2)c(C)c1 (configuration not stated) | -5.37 |
| CCn1c(=O)n(CC)c2cc(NS(=O)(=O)c3ccccc3)ccc21 | 5.29 |
| COC(=O)c1c(-c2cccnc2)csc1NC(=O)c1cc(C)on1 | 39.4 |
| CC(C)c1ccc(NC2CCCN(C(=O)CCc3cnn(C)c3)C2)cc1 (configuration not stated) | -5.85 |
| CC(=O)c1sc(NC(=O)CN2C(=O)CCC2=O)nc1C | -3.51 |
| O=c1cc([O-])[n+]2c3n1CCCN3CCC2 | -14.7 |
| COc1cc(C(=O)N/N=C(\C)c2ccccn2)cc(OC)c1OC | 36.9 |

| SMILES | inhibition [%] |
| --- | --- |
| COc1ccc(C(=O)N/N=C(\C)CC(=O)Nc2ccccn2)cc1OC | -1.08 |
| CCn1c(SCC(=O)Nc2cc(Cl)ccc2OC)nnc1C1CC1 | 1.4 |
| COc1ccc(NC(=O)COc2nc(N(C)C)nc(N(C)C)n2)cc1 | -4.63 |
| COc1ccc(CCC(=O)NC2CCCN(Cc3ccc(Cl)cc3)C2)cc1OC (configuration not stated) | 7.24 |
| OCC[C@@H]1C[C@@H](O)[C@H](O)[C@@]2(OCCc3ccccc32)O1 | -1.04 |
| COc1cc(OC)cc(C(=O)NNC(=O)C2CCCC2)c1 | -10.6 |
| CC(C)N1CCc2c(sc(NC(=O)c3nc4ccccc4s3)c2C(N)=O)C1 | 77.9 |
| CC(=O)N1CCc2c(sc(NC(=O)C3CC3)c2-c2nc3ccccc3s2)C1 | 12.5 |
| Cc1cccc(N(CC(=O)NC(C)(C)C)C(=O)CS(=O)CC(=O)Nc2ccc(F)cc2)c1 (configuration not stated) | -8.34 |
| COc1ccc(-c2nnc(SCc3ccc(C(=O)O)cc3)n2N)cc1 | -5.97 |
| O=C(CCS(=O)(=O)Cc1ccccc1)Nc1nncs1 | 60.5 |
| COCCSc1nnc(NC(=O)CS(=O)(=O)c2ccccc2)s1 | 2.87 |
| O=C(CS(=O)(=O)c1ccccc1)Nc1ncc([N+](=O)[O-])s1 | -8.38 |
| Cc1nnc(NC(=O)CCS(=O)(=O)Cc2ccccc2)s1 | 57.7 |
| O=C(Cc1csc(Nc2nc(=S)[nH]c3ccccc23)n1)N1CCN(c2cccc(C(F)(F)F)c2)CC1 | -8.89 |
| CC(=O)N(Cc1ccccc1)Cc1nc2sc(C)c(C)c2c(=O)[nH]1 | 5.06 |
| O=C(CN1C(=O)CSc2ccc(S(=O)(=O)N3CCOCC3)cc21)NCCCN1CCCCC1 | -5.81 |
| Cc1ccc(S(=O)(=O)CC(=O)Nc2ccc(Cl)cn2)cc1 | 53.5 |
| COc1ccc([N+](=O)[O-])cc1/C=N/NC(=O)CNC(=O)c1cccc(F)c1 | 23.1 |
| CSc1nc2sc3c(c2c(=O)[nH]1)CCC(C)C3 (configuration not stated) | -4.35 |
| CC(C)CCOCc1nc2sc3c(c2c(=O)[nH]1)CCC(C)C3 (configuration not stated) | 27.8 |
| NC(=O)CCc1c[nH]c2ccccc12 | -20.3 |
| O=C(CCc1c[nH]c2ccccc12)NCc1ccc2c(c1)OCO2 | 6.21 |

| SMILES | inhibition [%] |
| --- | --- |
| O=C(CCc1c[nH]c2ccccc12)NCCc1ccc(Cl)cc1 | -0.44 |
| CC(=O)N[C@@H](Cc1c[nH]c2ccccc12)C(=O)OCc1ccc(C#N)cc1 | 5.82 |
| O=C(Cc1c[nH]c2ccccc12)NCc1ccc(Cl)cc1 | 12.5 |
| O=C(CCCc1c[nH]c2ccccc12)NCc1ccc2c(c1)OCO2 | 7.12 |
| CCOC(=O)CNC(=O)CSc1ncnc2c1nnn2-c1ccc(F)cc1 | 71.2 |
| COc1ccc(-c2sccc2C(C)C(=O)O)cc1 (configuration not stated) | 1.98 |
| CCOc1ccc(S(=O)(=O)NCCC(=O)N2CCN(c3ccccc3O)CC2)cc1 | 0.02 |
| Cc1cc(C)nc(NS(=O)(=O)c2ccc(NC(=O)c3ccc(S(=O)(=O)N4CCOCC4)cc3)cc2)n1 | 14.6 |
| CCOCC(=O)Nc1nnc(COC)s1 | 9.42 |
| CC(=O)c1ccc(N2CCN(S(=O)(=O)c3cc4[nH]c(=O)c(=O)[nH]c4cc3C)CC2)cc1 | -6.88 |
| COc1ccc(/C=N/Nc2nnc(C)n2N)cc1OC | -3.85 |
| CCOc1cc(/C=N/Nc2nnc(C)n2N)ccc1O | 2.89 |
| NC(=S)N/N=C/c1ccc(-c2ccc([N+](=O)[O-])cc2)o1 | 63.3 |
| Cc1nnc(N/N=C/c2cc([N+](=O)[O-])c(N3CCC(C)CC3)cc2N2CCC(C)CC2)n1N | 37.3 |
| Cc1nnc(N/N=C/c2c(Cl)cccc2Cl)n1N | 18.3 |
| CC(C)(C)c1nnc(N/N=C/c2ccc(Br)cc2)n(N)c1=O | 12 |
| CC1CCN(c2ccc(/C=N/n3nnnc3N)cc2[N+](=O)[O-])CC1 | 6.33 |
| NC(=O)N/N=C/c1ccc(-c2ccc([N+](=O)[O-])cc2)o1 | 45.3 |
| COc1ccc(N(CC(=O)NCCc2ccccc2)C(=O)CCC(=O)Nc2ccccn2)cc1 | -3.83 |
| CC(C)N(CCNC(=O)c1ccc(CS(=O)(=O)c2c(Cl)cccc2Cl)o1)Cc1ccccc1 | 15.8 |
